# Measured values from ChEMBL document CHEMBL3988442, “University of Dundee, Small-Polar-MMV Screening Library” (2021).
# The whole screen tested about 66,000 compounds, of which about 960 (1.5%) showed an effect of 50% or more. This excerpt belongs to a sample that is enriched for strong results.
# System: Trypanosoma brucei
# Assay: Trypanosoma brucei 72 hour study
# Type: functional, organism-based
# Set-up: scale not given: in the data most compounds retested in dose-response had high values
structure (smiles),measurement,setting,value
O=C(O)CCn1ccc2c(nnc3c(-c4ccc(F)cc4)cnn32)c1=O,Percent Effect,"30 µM, 30.03 µM",-41.42%
COCCNC(=O)[C@H]1C[C@@H]2CCN(c3ncccn3)C[C@H]2O1.O=C(O)C(F)(F)F,Percent Effect,"30.3 µM, […]",-89.35%
CCNC(=O)NC[C@H]1COCc2nc3cc(OC)ccc3n21,Percent Effect,"30 µM, 30.03 µM",86.68%
O=C(c1ccncc1)N1C[C@@H]2CC[C@H](C1)N(S(=O)(=O)c1cccnc1)C2,Percent Effect,"30 µM, 30.03 µM",-9.354%
CCCOCCCNc1nccc(-c2cn(C)nc2C)n1,Percent Effect,"30 µM, 30.03 µM",60.81%
Cc1cnc(CN(Cc2ccc(Cl)s2)C2CCN(C)C2)o1 (stereo not given),Percent Effect,"30 µM, 30.03 µM",-5.686%
O=C(NCC1CCOCC1)[C@H]1C[C@@H]2CCN(c3nncs3)C[C@@H]2O1.O=C(O)C(F)(F)F,Percent Effect,"30.3 µM, […]",-23.29%
CN(C)c1ccc(CN(CCCn2ccnc2)Cc2c[nH]cn2)cc1.O=C(O)CC(O)(CC(=O)O)C(=O)O,Percent Effect,"30.3 µM, […]",101.7%
O=C(C[C@@H]1COC[C@H]2CN(C(=O)c3ccccn3)C[C@@H]12)N1CCCC1.O=C(O)C(F)(F)F,Percent Effect,"30 µM, 30.03 µM",-14.99%
Cl.Cn1ccnc1CNC(=O)c1cncc(C2CCNCC2)n1,Percent Effect,"30.3 µM, […]",-8.849%
CC(C)Oc1cccc(-c2nc3c([nH]2)CCCNC3=O)c1,Percent Effect,"30 µM, 30.03 µM",-40%
CN(C)c1nc(N)nc(CN2CCCC2c2ccsc2)n1 (stereo not given),Percent Effect,"30 µM, 30.03 µM",-20.26%
Cc1cncc(C(=O)N2C[C@H]3CCC[C@@]3(COc3ccccn3)C2)c1.O=C(O)C(F)(F)F.O=C(O)C(F)(F)F,Percent Effect,"30 µM, 30.03 µM",53.76%
COc1ccc(C)cc1NC(=O)Nc1cnc(N2CCOCC2)nc1,Percent Effect,"30 µM, 30.03 µM",-0.7377%
Br.O=C(CN(C1=NCCCC1)c1ccccc1)c1ccccc1,Percent Effect,"30 µM, 30.03 µM",-30.63%
COc1ccccc1CNC(=O)Cn1ncc2c1c(C)nn2C,Percent Effect,"30 µM, 30.03 µM",68.66%
CCN(C)c1ncnc2c1CCN(C(=O)Cc1ccccn1)CC2.O=C(O)C(F)(F)F,Percent Effect,"30 µM, 30.03 µM",-43.42%
Cc1nc(C2(O)CCCNCC2)sc1CCOc1ccc(Cl)cc1.Cl (stereo not given),Percent Effect,"30.3 µM, […]",101.5%
CN(C)C(=O)COCC1CN(S(C)(=O)=O)Cc2ncn(C)c21.O=C(O)C(F)(F)F (stereo not given),Percent Effect,"30.3 µM, […]",-29.75%
Cc1csc2c(N3CCNC(C(=O)N4CCCC4)C3)ncnc12 (stereo not given),Percent Effect,"30 µM, 30.03 µM",24.45%
CN(CC1COc2ccccc2O1)C(=O)c1ccc(-c2cn[nH]c2)nc1 (stereo not given),Percent Effect,"30 µM, 30.03 µM",34.02%
CCCc1cncnc1N1CCC(NCc2ccc(O)cc2)CC1,Percent Effect,"30 µM, 30.03 µM",63.63%
CCCN(CCC)c1ncc(S(=O)(=O)c2ccccc2)c(N)n1,Percent Effect,"30.3 µM, […]",81.44%
FC(F)(F)c1cccc(OC2CCN(Cc3ncc[nH]3)CC2)c1,Percent Effect,"30 µM, 30.03 µM",-13.87%
CN(CCN1CCOCC1)C(=O)CCc1cccc(Cl)c1,Percent Effect,"30 µM, 30.03 µM",2.26%
Cc1cc(CNC(=O)c2cc(NC(=O)C(C)C)ccc2Cl)no1,Percent Effect,"30.3 µM, […]",-13.13%
c1ccc2c(c1)CCN(c1nc(-c3ccncc3)nc3c1CCNC3)C2,Percent Effect,"30 µM, 30.03 µM",-16.52%
CC(C)NC(=O)[C@H]1C[C@@H]2CN(C(=O)NCc3ccccc3)C[C@H]1O2,Percent Effect,"30 µM, 30.03 µM",43.99%
CCc1nc2ccccc2c(=O)n1CC1(O)CCN(C(=O)C2CC2)CC1.Cl,Percent Effect,"30.3 µM, […]",5.264%
Cc1cc2c(=O)n3c(nc2s1)CCN(C(=O)c1nn(C)cc1Cl)CC3,Percent Effect,"30.3 µM, […]",-11.28%
O=C(Cc1ccc2c(c1)CCCC2)Nc1cccnc1N1CCSCC1,Percent Effect,"30 µM, 30.03 µM",7.169%
Cl.Cn1ccnc1Sc1ccc(N)cn1,Percent Effect,"30 µM, 30.03 µM",-0.5458%
COCCNC(=O)c1nc(-c2ccc3cc[nH]c3c2)no1,Percent Effect,"30 µM, 30.03 µM",-23.6%
COc1cccc(N2CCN(CC(O)c3cc(C)ccc3C)CC2)c1 (stereo not given),Percent Effect,"30 µM, 30.03 µM",-36.53%
Cc1ccc2c(c1)C(NCc1ccccn1)CC2 (stereo not given),Percent Effect,"30 µM, 30.03 µM",31.05%
Cc1noc(C)c1C(=O)N1CC[C@]2(C[C@@H](OCc3cccnc3)CO2)C1.O=C(O)C(F)(F)F,Percent Effect,"30.3 µM, […]",-230.9%
CN(C)c1ncc(C2Nc3ccccc3C3=NCCCN32)cn1.Cl (stereo not given),Percent Effect,"30.3 µM, […]",-6.507%
CC(C)Cc1ncc2c(n1)CN(c1nccc(NC(C)C)n1)C2,Percent Effect,"30 µM, 30.03 µM",89.54%
Fc1cccc(N2CCCC3(CN(Cc4ccncc4)CCO3)C2)c1.O=C(O)C(F)(F)F.O=C(O)C(F)(F)F.O=C(O)C(F)(F)F (stereo not given),Percent Effect,"30 µM, 30.03 µM",7.874%
COc1c(C2CCCN2C(=O)c2ccc(O)nc2)c(C)nn1C (stereo not given),Percent Effect,10 µM,-34.15%
COCCCN1CC2(CCN(C(=O)c3ncc(F)cc3F)CC2)CC1=O,Percent Effect,"30 µM, 30.03 µM",-16.91%
Cl.O=C(NCc1ccc(F)cc1)N1CCN(CC(O)C2CC2)CC1 (stereo not given),Percent Effect,"30.3 µM, […]",2.371%
Cc1nc[nH]c1CN1CCc2nc3scc(C)c3c(=O)n2CC1.Cl,Percent Effect,"30.3 µM, […]",-39.02%
Fc1cccc(Oc2nccnc2C2CCN(C3CCOCC3)CC2)c1,Percent Effect,"30.3 µM, […]",-17.84%
CCn1nc(C)c(CN(CCCOC)Cc2ccccn2)c1C.O=C(O)CC(O)(CC(=O)O)C(=O)O,Percent Effect,"30.3 µM, […]",-0.7195%
